From the supplement of paper PMC8975748
Counter-ions that a name gives are not always drawn. ± gives the standard deviation of the averaged measurements.

Columns and labels:
[1] = test system: Saccharomyces cerevisiae BY4741 SeMeCo community; test: mean cell size (pixel area) (pixels); higher = larger cells; settings: 10 µM; 24 h; SM minimal medium
In short: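 A fluorescent Saccharomyces cerevisiae BY4741 community carrying four plasmids was used, with each plasmid complementing one auxotrophy and bearing a fluorescent marker. An overnight preculture at OD600 = 1.0 was diluted to OD600 = 0.3, and 70 µl went into 384-well plates acoustically predosed with drug (final 10 µM) in SM medium for 24 h. After paraformaldehyde fixation, cells were imaged by automated confocal microscopy and analysed in Harmony, giving the mean cell pixel area per well. Each value is the average of 3 replicates. Same SeMeCo high-content imaging drug screen: Selleck FDA-approved drugs at 10 µM, 24 h in SM medium, 384-well plates, 3 replicates.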

[2] = test system: Saccharomyces cerevisiae BY4741 SeMeCo community; test: z-score of prototroph abundance vs DMSO median; higher = larger share of this subpopulation than in DMSO controls; settings: 10 µM; 24 h; SM minimal medium; subpopulation (auxotrophy): Prototroph
In short: (§1)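 Subpopulation abundance was reported as a z-score against the median of vehicle wells. The Saccharomyces cerevisiae BY4741 community, carrying four plasmids that each restored one auxotrophy and encoded a distinct fluorescent protein, was grown 24 h in minimal SM medium in 384-well plates holding library drugs at 10 µM final. Cells were paraformaldehyde-fixed and imaged by automated confocal microscopy, with single-auxotroph fluorescent strains used for thresholds and autofluorescence correction.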

[3] = test system: Saccharomyces cerevisiae BY4741 SeMeCo community; test: z-score of subpopulation abundance vs DMSO median, subpopulation auxotrophic for M; higher = larger share of this subpopulation than in DMSO controls; settings: 10 µM; 24 h; SM minimal medium; subpopulation (auxotrophy): M
In short: as §1

[4] = test system: Saccharomyces cerevisiae BY4741 SeMeCo community; test: z-score of subpopulation abundance vs DMSO median, subpopulation auxotrophic for U; higher = larger share of this subpopulation than in DMSO controls; settings: 10 µM; 24 h; SM minimal medium; subpopulation (auxotrophy): U
In short: as §1

[5] = test system: Saccharomyces cerevisiae BY4741 SeMeCo community; test: z-score of subpopulation abundance vs DMSO median, subpopulation auxotrophic for H; higher = larger share of this subpopulation than in DMSO controls; settings: 10 µM; 24 h; SM minimal medium; subpopulation (auxotrophy): H
In short: as §1

[6] = test system: Saccharomyces cerevisiae BY4741 SeMeCo community; test: z-score of subpopulation abundance vs DMSO median, subpopulation auxotrophic for LU; higher = larger share of this subpopulation than in DMSO controls; settings: 10 µM; 24 h; SM minimal medium; subpopulation (auxotrophy): LU
In short: as §1

[7] = test system: Saccharomyces cerevisiae BY4741 SeMeCo community; test: z-score of subpopulation abundance vs DMSO median, subpopulation auxotrophic for LM; higher = larger share of this subpopulation than in DMSO controls; settings: 10 µM; 24 h; SM minimal medium; subpopulation (auxotrophy): LM
In short: as §1

[8] = test system: Saccharomyces cerevisiae BY4741 SeMeCo community; test: z-score of subpopulation abundance vs DMSO median, subpopulation auxotrophic for HM; higher = larger share of this subpopulation than in DMSO controls; settings: 10 µM; 24 h; SM minimal medium; subpopulation (auxotrophy): HM
In short: as §1

[9] = test system: Saccharomyces cerevisiae BY4741 SeMeCo community; test: z-score of subpopulation abundance vs DMSO median, subpopulation auxotrophic for HU; higher = larger share of this subpopulation than in DMSO controls; settings: 10 µM; 24 h; SM minimal medium; subpopulation (auxotrophy): HU
In short: as §1

[10] = test system: Saccharomyces cerevisiae BY4741 SeMeCo community; test: z-score of subpopulation abundance vs DMSO median, subpopulation auxotrophic for UM; higher = larger share of this subpopulation than in DMSO controls; settings: 10 µM; 24 h; SM minimal medium; subpopulation (auxotrophy): UM
In short: as §1

[11] = test system: Saccharomyces cerevisiae BY4741 SeMeCo community; test: z-score of subpopulation abundance vs DMSO median, subpopulation auxotrophic for HL; higher = larger share of this subpopulation than in DMSO controls; settings: 10 µM; 24 h; SM minimal medium; subpopulation (auxotrophy): HL
In short: as §1

[12] = test system: Saccharomyces cerevisiae BY4741 SeMeCo community; test: z-score of subpopulation abundance vs DMSO median, subpopulation auxotrophic for HLU; higher = larger share of this subpopulation than in DMSO controls; settings: 10 µM; 24 h; SM minimal medium; subpopulation (auxotrophy): HLU
In short: as §1

[13] = test system: Saccharomyces cerevisiae BY4741 SeMeCo community; test: z-score of subpopulation abundance vs DMSO median, subpopulation auxotrophic for HUM; higher = larger share of this subpopulation than in DMSO controls; settings: 10 µM; 24 h; SM minimal medium; subpopulation (auxotrophy): HUM
In short: as §1

[14] = test system: Saccharomyces cerevisiae BY4741 SeMeCo community; test: z-score of subpopulation abundance vs DMSO median, subpopulation auxotrophic for LUM; higher = larger share of this subpopulation than in DMSO controls; settings: 10 µM; 24 h; SM minimal medium; subpopulation (auxotrophy): LUM
In short: as §1

[15] = test system: Saccharomyces cerevisiae BY4741 SeMeCo community; test: z-score of subpopulation abundance vs DMSO median, subpopulation auxotrophic for HLUM; higher = larger share of this subpopulation than in DMSO controls; settings: 10 µM; 24 h; SM minimal medium; subpopulation (auxotrophy): HLUM
In short: as §1

[16] = test system: Saccharomyces cerevisiae BY4741 SeMeCo community; test: z-score of subpopulation abundance vs DMSO median, subpopulation auxotrophic for L; higher = larger share of this subpopulation than in DMSO controls; settings: 10 µM; 24 h; SM minimal medium; subpopulation (auxotrophy): L
In short: as §1

[17] = test system: Saccharomyces cerevisiae BY4741 SeMeCo community; test: z-score of subpopulation abundance vs DMSO median, subpopulation auxotrophic for HLM; higher = larger share of this subpopulation than in DMSO controls; settings: 10 µM; 24 h; SM minimal medium; subpopulation (auxotrophy): HLM
In short: as §1

Compound	mean cell size [1]	z-score of prototroph abundance [2]	z-score of subpopulation abundance [3]	z-score of subpopulation abundance [4]	z-score of subpopulation abundance [5]	z-score of subpopulation abundance [6]	z-score of subpopulation abundance [7]	z-score of subpopulation abundance [8]	z-score of subpopulation abundance [9]	z-score of subpopulation abundance [10]	z-score of subpopulation abundance [11]	z-score of subpopulation abundance [12]	z-score of subpopulation abundance [13]	z-score of subpopulation abundance [14]	z-score of subpopulation abundance [15]	z-score of subpopulation abundance [16]	z-score of subpopulation abundance [17]
CC(Cc1ccc(O)c(O)c1)C(C)Cc1ccc(O)c(O)c1 (configuration not stated) [Nordihydroguaiaretic acid (NDGA)]	12.5 ± 0.17	0.67	-0.1	-0.02	-1.01	-0.29	0.02	-0.39	-0.76	-0.5	-0.39	0.33	-0.77	0.39	-0.44		
COCCCOc1ccnc(C[S+]([O-])c2nc3ccccc3[nH]2)c1C (configuration not stated) [Rabeprazole]		-0.81	-1.07	0.43	2.01	1.56		0.01	0.85	-0.92	1.62	1.71	0.23		0		
C[C@]12CC[C@@H]3c4ccc(O)cc4CC[C@H]3[C@@H]1CC[C@@H]2O [Estradiol]	12.7 ± 0.21	0.44	0.4	0.01	0.3		-0.16	-0.39	-1.02	-0.27	-0.05	0.9	-0.92	0.18	1.17	-0.14	-0.66
CCN(CC)CCOC(=O)c1ccc(N)cc1 [Procaine HCl]	12.5 ± 0.25	0.84	-0.44	-0.15	-0.47	-0.34	0	-0.71	-0.49	-0.8	-0.7	0.02		0.14	0.26		-0.24
NC(=O)c1cn(Cc2c(F)cccc2F)nn1 [Rufinamide]	12.2 ± 0.16	-0.37	0.02	-0.6	0.5	0.45	0.7		-0.24	-0.01	0.55	0.55		0.43	0.29		0.38
Clc1ccc(C(Cn2ccnc2)OCc2c(Cl)cccc2Cl)c(Cl)c1 (configuration not stated) [Isoconazole nitrate]		-7.83	-0.17	2.14	21	-1.43	-1.59		11.7		3.07	2.86	4.65	-0.77	9.4		13.3
Cc1ncc([N+](=O)[O-])n1CCOC(=O)c1ccccc1 [Metronidazole Benzoate]	12.382 ± 0.0058	0.95	-0.51	-0.16	-1.17	-1.05			-1	-0.26		-1.28		-1.13	-0.51		-0.79
